The values below come from ChEMBL document CHEMBL1201862, “PubChem BioAssay data set” (2004).

Hit rate of the full screen: of about 400,000 compounds, about 2,100 (0.53%) were called active. Not shown: some 14% with an inconclusive outcome. How the calls were made is not given here. The list comes from a sample in which actives are over-represented; it also holds similar structures and randomly drawn compounds.

The target of this experiment is Ataxin-2 (Homo sapiens) (UniProt Q99700). The experiment is described as follows: qHTS for Inhibitors of ATXN expression. The format is functional. On the technique in general: qHTS replaces the single test concentration by a dilution series.
Sequence of Ataxin-2 (Homo sapiens) (Q99700 whole entry): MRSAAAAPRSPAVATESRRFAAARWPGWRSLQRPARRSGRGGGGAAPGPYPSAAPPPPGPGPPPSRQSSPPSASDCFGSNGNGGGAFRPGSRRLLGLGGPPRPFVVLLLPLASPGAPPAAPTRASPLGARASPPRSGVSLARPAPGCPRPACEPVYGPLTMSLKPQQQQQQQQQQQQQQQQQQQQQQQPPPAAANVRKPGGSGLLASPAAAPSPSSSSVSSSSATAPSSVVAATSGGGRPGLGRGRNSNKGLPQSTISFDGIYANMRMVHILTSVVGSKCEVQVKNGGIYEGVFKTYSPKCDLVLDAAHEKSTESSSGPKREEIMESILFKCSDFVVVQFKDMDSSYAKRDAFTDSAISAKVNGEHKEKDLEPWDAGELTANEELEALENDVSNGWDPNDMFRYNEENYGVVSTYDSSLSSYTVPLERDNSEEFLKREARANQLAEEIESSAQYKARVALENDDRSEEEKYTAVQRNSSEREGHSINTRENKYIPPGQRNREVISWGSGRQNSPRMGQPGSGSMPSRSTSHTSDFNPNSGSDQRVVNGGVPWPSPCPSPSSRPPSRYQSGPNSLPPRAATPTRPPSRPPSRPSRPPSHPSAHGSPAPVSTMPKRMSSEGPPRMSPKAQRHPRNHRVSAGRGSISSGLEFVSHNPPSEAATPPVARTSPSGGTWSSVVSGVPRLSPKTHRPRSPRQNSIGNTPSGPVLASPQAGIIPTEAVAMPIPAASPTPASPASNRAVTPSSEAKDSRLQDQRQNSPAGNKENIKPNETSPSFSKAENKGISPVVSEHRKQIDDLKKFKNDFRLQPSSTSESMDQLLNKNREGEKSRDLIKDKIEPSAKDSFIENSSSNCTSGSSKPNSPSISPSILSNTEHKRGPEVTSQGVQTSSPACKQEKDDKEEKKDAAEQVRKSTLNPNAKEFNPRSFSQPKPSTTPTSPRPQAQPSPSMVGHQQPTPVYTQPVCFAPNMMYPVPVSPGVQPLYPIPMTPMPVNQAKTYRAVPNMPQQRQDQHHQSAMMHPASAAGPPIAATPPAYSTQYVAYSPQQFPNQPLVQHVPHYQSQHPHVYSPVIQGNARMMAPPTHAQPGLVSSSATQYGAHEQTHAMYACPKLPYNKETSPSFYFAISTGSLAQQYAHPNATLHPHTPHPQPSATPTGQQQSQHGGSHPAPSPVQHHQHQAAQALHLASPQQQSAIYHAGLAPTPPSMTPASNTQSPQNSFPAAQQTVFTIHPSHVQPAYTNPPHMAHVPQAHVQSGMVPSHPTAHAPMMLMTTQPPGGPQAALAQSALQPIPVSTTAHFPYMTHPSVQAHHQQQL
Consider `CC1CCCCC12NC(=O)N(CC(=O)N(C)Cc1nc(O)c3ccccc3n1)C2=O` (centres undefined), for which the Potency result was “inactive”.

As for `Cc1ccc(C(=O)N/C(=C/c2ccc(-c3ccc([N+](=O)[O-])cc3)o2)C(=O)NCCCN(C)C)cc1`, the Potency entry was “inactive”.

In the case of `Cc1nonc1NC(=O)CSc1nc2ccccc2cc1C#N`, the Potency entry is “inactive”.

Take `CC(=O)O[C@@H]1C[C@H]2C(C)(C)C(=O)C=C[C@]2(C)[C@H]2CC[C@@]3(C)[C@H](c4ccoc4)OC(=O)[C@H]4O[C@]43[C@@]21C`: the Potency was 31.6 µM (active).

Regarding `O=[N+]([O-])c1cccc(S(=O)(=O)NC2CC3CCC2C3)c1` (centres undefined), the Potency entry was “inactive”.

Regarding `Cn1c(C(=O)N2CCOCC2)cc2c(=O)n3ccccc3nc21`, the Potency entry was “inactive”.

With `O=C(NCc1ccncc1)c1ccc(NS(=O)(=O)c2ccc(F)cc2)cc1`, the Potency entry is “inactive”.

As for `Cc1cccc2c3c([nH]c12)C(=O)CC(C)(C)S3`, the Potency entry was “inactive”.

`COc1ccc(Br)cc1CN1CCN(c2ncccn2)CC1`: the Potency entry was “inactive”.

With `COc1ccc(Cn2c(SCC#N)nc3ccc(N4CCOCC4)cc3c2=O)cc1`, the Potency result is “inactive”.

For `COC(CN(C)C(=O)c1cn(C)c2ccc(S(=O)(=O)N(C)C3CCCCC3)cc2c1=O)OC`, the Potency entry is “inactive”.

As for `O=C(O)c1ccccc1Nc1ccc([N+](=O)[O-])cc1`, the Potency entry is “inactive”.

Regarding `COC(=O)[C@@]1(Cc2ccc(F)cc2)[C@H]2c3cc(C(=O)N(C)C)n(Cc4ccc(C)o4)c3C[C@H]2CN1C(=O)c1ccccc1`, the Potency was 35.5 µM (active).

`COC(=O)C1=CN(CCOC23CC4CC(CC(C4)C2)C3)C=C(C(=O)OC)C1c1ccsc1`: the Potency result is “inactive”.

In the case of `COc1cccc(C(c2nnnn2C2CCCC2)N2CCN(C/C=C/c3ccccc3)CC2)c1OC` (centres undefined), the Potency is 17.8 µM (active).

Consider `CSc1nc(N2CCOCC2)nc2ccc(C)cc12`, for which the Potency result was “inactive”.

`CC(C)=CCc1c2c(c3occ(-c4ccc(O)cc4)c(=O)c3c1O)C=CC(C)(C)O2`: the Potency is 25.1 µM (active).

Take `Cc1ccc2c(Cl)cc(Cl)c(OCC(=O)OCC(=O)Nc3ccc(C#N)cc3)c2n1`: the Potency result was “inactive”.

Turning to `Clc1ccc(OCCCNCc2ccccc2)c(Br)c1`, the Potency was 39.8 µM (active).

In the case of `Cc1c(O)ccc2cc(S(=O)(=O)c3ccccc3)c(=O)oc12`, the Potency entry is “inactive”.

Consider `Cc1c(C)c(C)c(S(=O)(=O)N2CCNCC2)c(C)c1C`, for which the Potency result was “inactive”.

Regarding `CCOc1ccccc1NC(=O)/C=C/C(N)=O`, the Potency was 39.8 µM (active).

Consider `O=C(COC(=O)/C=C/C(=O)OCC(=O)NC12CC3CC(CC(C3)C1)C2)NC12CC3CC(CC(C3)C1)C2`, for which the Potency is 31.6 µM (active).

In the case of `O=C(CCSc1ccc(Br)cc1)c1ccc(O)cc1`, the Potency was 39.8 µM (active).

Turning to `CN(CC(=O)Nc1ccccc1Cl)C(=O)COC(=O)c1nc(Cl)c(Cl)c(Cl)c1Cl`, the Potency is 28.2 µM (active).

As for `CCS(=O)(=O)c1ncc(Cl)c(C(=O)Nc2ccc(C)cc2)n1`, the Potency is 35.5 µM (active).

Turning to `COc1ccc(/C=N/n2cnc3c4cc(C)ccc4nc-3c2O)cc1CN1CCCC1`, the Potency is 39.8 µM (active).

`CC(C)c1ccccc1NC(=O)CN1C(=O)c2cccc3cccc1c23`: the Potency entry was “inactive”.

`CC(C)(C)c1ccc(SCCc2cccnc2)cc1`: the Potency entry is “inactive”.

With `CCCn1nc(NC(=O)c2ccco2)c2cc3cc(C)ccc3nc21`, the Potency entry is “inactive”.

`CCCCn1nc(NC(=O)COC)c2cc3cc(OC)ccc3nc21`: the Potency entry was “inactive”.

`CN(Cc1ccsc1)C(=O)CCc1nnc(CCCc2ccccc2)o1`: the Potency result is “inactive”.

Consider `Cc1c(Cl)cccc1NC(=O)CNC(=O)CCS(=O)(=O)c1ccc(F)cc1`, for which the Potency entry was “inactive”.

For `Nc1cccn2c(-c3ccc(Cl)cc3)cnc12`, the Potency result is “inactive”.

On to `CCC(=O)Nc1sc2c(c1C(N)=O)CCN(Cc1ccccc1)C2`, for which the Potency entry is “inactive”.

For the compound `Nc1c(C(=O)Nc2ccc(Br)cc2)sc2nc(-c3ccco3)ccc12`, the Potency result is “inactive”.

On to `COc1ccc(-c2nc(C#N)c(N3CCCCC3)o2)cc1`, for which the Potency result is “inactive”.

With `CC(C)CNC(=O)COC(=O)c1c2c(nc3ccccc13)/C(=C\c1cccs1)CC2`, the Potency result is “inactive”.

For `O=C1OCCN1C(=O)[C@H]1[C@H](c2ccccc2)C(c2ccc(F)cc2)=NN1c1ccc(Br)cc1`, the Potency entry was “inactive”.

In the case of `CCN(CCNCC(O)COc1ccccc1C(C)C)c1cccc(C)c1` (centres undefined), the Potency was 39.8 µM (active).

In the case of `CN(C)c1ccc(-c2ccc3c(=O)c4ccccc4n(C)c3c2)cn1`, the Potency entry is “inactive”.

`O=C(N/C(=C/c1cccc(Br)c1)C(=O)N1CCOCC1)c1ccco1`: the Potency result was “inactive”.

Turning to `COc1ccc(C2C=C(c3ccccc3)Nc3nc(CCCO)nn32)cc1` (centres undefined), the Potency result was “inactive”.

Regarding `COCc1cc(O)nc(SCCS(=O)(=O)c2ccc(Cl)cc2Cl)n1`, the Potency is 11.2 µM (active).

Take `C[C@@H](C[C@@H](O)[C@H](O)C(C)(C)O)[C@@H]1CC[C@]2(C)C3=CC[C@H]4C(C)(C)C(=O)CC[C@]4(C)[C@H]3CC[C@@]12C`: the Potency is 39.8 µM (active).

In the case of `CC(=O)N1CCN(S(=O)(=O)c2ccc(F)c(Cl)c2)CC1`, the Potency result is “inactive”.

Turning to `CCN(CC)c1ccc2c(C)c(CO)c(=O)oc2c1`, the Potency entry was “inactive”.

With `CC(=O)c1cnc(SCc2ccc(Cl)cc2)nc1C`, the Potency result is “inactive”.

In the case of `Cc1ccc2nc(N3CCN(C(=O)CCCC(=O)O)CC3)nc(-c3ccccc3)c2c1`, the Potency entry is “inactive”.

Regarding `C/C(=N\Nc1nc(C)c(C)s1)c1ccc([N+](=O)[O-])cc1`, the Potency is 37.7 µM (active).

Turning to `Cc1cc(C)c2c(N)c(C(=O)N/N=C/c3cccs3)sc2n1`, the Potency result was “inactive”.

On to `CCOc1ccc(NC(=O)COC(=O)CNC(=O)c2ccc(-c3ccccc3)cc2)cc1`, for which the Potency result is “inactive”.

Consider `Cc1ccc(C)c(NC(=O)c2ccc3c(=O)n4c(nc3c2)CCC4)c1`, for which the Potency entry is “inactive”.

For `CCCCN(C)S(=O)(=O)c1ccc(C(=O)Nc2sc3c(c2C(N)=O)CC(C)(C)NC3(C)C)cc1`, the Potency result is “inactive”.

For `Cc1cc(OC(C)C(=O)NC2CC(C)(C)NC(C)(C)C2)c2c(C)c(C)c(=O)oc2c1` (centres undefined), the Potency result was “inactive”.

As for `O=C1CCCc2nc3c(cc21)C(O)Oc1c-3ccc2ccccc12` (centres undefined), the Potency result is “inactive”.

For the compound `CC[C@]1(c2ccccc2OC)ON(c2ccccc2C(F)(F)F)C1=O`, the Potency was 35.5 µM (active).

With `CCn1c(=N)c(C(=O)NC2CCCC2)cc2c(=O)n3ccccc3nc21`, the Potency entry is “inactive”.

With `COc1cc(NC(=O)C2CC(c3cccc(Br)c3)=NO2)cc(OC)c1OC` (centres undefined), the Potency entry is “inactive”.

Turning to `O=C(O)c1ccc(Cn2cc(/C=C\[N+](=O)[O-])c3ccccc32)o1`, the Potency entry is “inactive”.

Turning to `COCCN(C(=O)Cc1cccs1)C(C(=O)NCc1ccc(OC)cc1)c1ccc(C(C)C)cc1` (centres undefined), the Potency was 39.8 µM (active).

Regarding `Cc1cc(=O)oc2c(CN3CCCC3)c(O)c(Cl)cc12`, the Potency result is “inactive”.

For the compound `COc1cc(N)ccc1Nc1c2ccccc2nc2ccccc12`, the Potency result is “inactive”.

On to `O=c1[nH]cc(/N=C/c2cc(Cl)cc(Cl)c2O)c(=O)[nH]1`, for which the Potency entry is “inactive”.

As to `CSc1ccc(CN(C)CC(=O)Nc2ccc(C)cc2Br)cc1`, the Potency result was “inactive”.

Regarding `Cc1cc(C)c(S(=O)(=O)Nc2cc(SCC(=O)O)c(O)c3ccccc23)cc1C`, the Potency is 20 µM (active).

Take `C=C1C(=O)c2sccc2C(c2ccc(OC)c(OC)c2)C1COC(C)=O` (centres undefined): the Potency is 5.97 µM (active).

Consider `CN(Cc1cccs1)c1nc(-c2cccnc2)nc2ccccc12`, for which the Potency entry is “inactive”.

As to `CC(C)N(CCNCc1nnc(-c2ccccc2)o1)C(C)C`, the Potency entry was “inactive”.

As to `COc1ccccc1N1CCN(C(=O)Cn2ncc3c2-c2cc(C)ccc2OC3)CC1`, the Potency is 22.4 µM (active).

In the case of `FC(F)(F)c1cc(CCN2C(S)=NC[C@@H]2Cc2ccccc2)cc(C(F)(F)F)c1`, the Potency is 39.8 µM (active).

`Cn1c(SCc2ccccc2F)nc2ccccc2c1=O`: the Potency result is “inactive”.

With `CC(=O)/N=c1\c(C#N)cc2c(=O)n3cccc(C)c3nc2n1Cc1ccco1`, the Potency result was “inactive”.

Consider `CCCCn1c(OC(=S)N(CC)CC)cc(C)nc1=S`, for which the Potency was 35.5 µM (active).

Turning to `COC(=O)c1nc2n(n1)C(c1cc(OC)ccc1OC)C=C(c1ccc(Br)cc1)N2` (centres undefined), the Potency entry was “inactive”.

In the case of `CN1C(=S)N(c2cccnc2)C(=O)/C1=C\c1ccc(N(C)C)cc1`, the Potency was 20 µM (active).

As for `COc1cc(/C=C/C=C2/CC/C(=C/C=C/c3ccc(O)c(OC)c3)C2=O)ccc1O`, the Potency was 13.4 µM (active).

Turning to `CCOc1cc(/C=C2/C(=O)ON=C2C)cc(Br)c1O`, the Potency entry was “inactive”.

Turning to `COC(=O)c1sc(-c2ccc(Cl)cc2)cc1NC(=O)/C=C/C(=O)O`, the Potency was 28.2 µM (active).

On to `CC/C(=N\Nc1ccc([N+](=O)[O-])cc1[N+](=O)[O-])c1ccc(O)cc1`, for which the Potency was 8.91 µM (active).

For `CCC/C=N/Nc1nc2ccccc2s1`, the Potency result was “inactive”.

Regarding `CC1(C)CC(=O)C2=C(C1)c1c(ccc3ccccc13)NC2c1ccc(OCC(=O)O)cc1` (centres undefined), the Potency entry was “inactive”.

On to `CCC1CSC(Nc2ccc(C(=O)/C=C/c3ccc(OC)c(OC)c3)cc2)=N1` (centres undefined), for which the Potency was 39.8 µM (active).

For the compound `CC(CN1CCCCC1)OC(=O)c1ccco1` (centres undefined), the Potency result was “inactive”.

Turning to `COc1cc2nc(NC(=O)c3ccc(S(=O)(=O)N4CCCC4)cc3)sc2cc1OC`, the Potency result was “inactive”.

Regarding `Cc1ccc(/N=C/c2nc(/C=C/c3cccc([N+](=O)[O-])c3)oc2O)cc1`, the Potency is 39.8 µM (active).

`COc1ccccc1C1C=C(c2ccc(F)cc2)Nc2nc(-c3ccc(Cl)cc3)nn21` (centres undefined): the Potency entry was “inactive”.

Take `CCCOc1ccc(/C=N/Nc2cccc([N+](=O)[O-])c2)c(O)c1`: the Potency result was “inactive”.

Turning to `COc1ccc2c(Cl)c(C(=O)N/N=C3\CCCC(=O)C3)sc2c1`, the Potency result is “inactive”.

In the case of `O=C(Nc1ccc(S(=O)(=O)N2CCCC2)cc1)c1ccc([N+](=O)[O-])o1`, the Potency is 37.7 µM (active).

For `CC1CCC2C(=O)N(c3ccc(C(=O)Oc4cccc5cccnc45)cc3)C(=O)C2C1` (centres undefined), the Potency result was “inactive”.

As for `Cc1ccc(-c2cn3nc(-c4ccccc4)c(-c4ccccc4)nc3n2)cc1`, the Potency entry is “inactive”.

For the compound `O=C(OCc1ccccc1)N1CCc2ccccc21`, the Potency entry was “inactive”.

With `O=C(c1ccccc1)c1sc(Nc2ccc3c(c2)OCO3)nc1-c1ccccc1`, the Potency entry is “inactive”.
